Tau filament bind – binders of human tau filaments; recombinant tau filaments, thioflavin S fluorescence, 15 h; filaments grown with octadecylsulfate alongside compound; P10636; AID 596; Potency, µM (doses to about 57.1 µM), without a hit: at the highest dose activity change, negative = inhibition; actives 2% (n = 71,000);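 also: actives lower thioflavin S fluorescence by blocking filaments or displacing dye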
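Assay mix: 1 uM His-tagged tau, 30 uM sodium octadecylsulfate, thioflavine S dye in HEPES/NaCl/DTT buffer. Compound is added prior to the inducer. Fluorescence after 15 h at 37 C.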
ERK AVP inh – blocks ERK signaling stimulated by vasopressin | Potency, µM (top dose mostly 57.5 µM), inactives show top-dose activity, negative = inhibition, usual class: inhibitors | actives 0.99% (n = 72,000) | HEK293-V1b, vasopressin-stimulated pERK AlphaScreen; also: nearly all actives have a fitted effect of over 55% in size
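qHTS, compounds titrated on V1b-expressing HEK293 cells. Preincubation 30 min at 37C, vasopressin 25 nM for 5 min, lysis 10 min, bead incubation 5 hr at room temperature.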
Luciferase inh – inhibitors of firefly luciferase. P08659. actives 2.2% (n = 72,000). Potency, µM (series often up to 57.1 µM), for inactives: at the top dose activity change, negative = inhibition, most hits filed as inhibitors. purified firefly luciferase, luminescence, 8 min; also: nearly all actives have a fitted effect of over 40% in size
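Substrate buffer containing 10 uM ATP (pH 7.2 imidazole, Mg2+, KCl, detergent, BSA) is dispensed, compound pinned in, then luciferase/luciferin detector mix added. After 8 min at ambient temperature, light output is measured.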
DNA Pol III inh – inhibitors of bacterial DNA polymerase III holoenzyme | reconstituted DNA polymerase III holoenzyme replication, biochemical | Potency, µM (doses to about 57.1 µM), for the others: at the highest dose activity change, negative = inhibition | actives 0.25% (n = 71,000) | AID 603
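Reconstituted *E. coli* holoenzyme (0.35 nM Pol III, 1 nM beta, 154 nM SSB, 2 nM primase) was preincubated with compound for 15 min at RT. Synthesis on 1.4 nM ssM13Gori ran 35 min, then was stopped with PicoGreen/EDTA and read as dsDNA fluorescence.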
Bst PK mod – alters activity of Bacillus stearothermophilus pyruvate kinase; purified pyruvate kinase, luminescence ATP production; ribose 5-phosphate activator present at AC10; AID 361; Potency, µM; actives 1.2% (n = 51,000); in the data active = potency below about 11 µM; inconclusive = mostly about 12 µM to 25 µM;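 the screen sought inhibitors and activators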;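 also: scaled between full activation by ribose 5 phosphate and full inhibition by luteolin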
ALOX15 inhib – inhibitors of human 15-lipoxygenase (ALOX15); P16050; purified 15hLO-1, xylenol orange hydroperoxide absorbance; Potency, µM (doses to about 57.1 µM), for the others: top-dose activity change, negative = inhibition, hits mostly inhibitors; actives 1.4% (n = 74,000); AID 887; also: nearly all actives have a fitted effect of over 55% in size
Target sequence (P16050 whole entry, looked up): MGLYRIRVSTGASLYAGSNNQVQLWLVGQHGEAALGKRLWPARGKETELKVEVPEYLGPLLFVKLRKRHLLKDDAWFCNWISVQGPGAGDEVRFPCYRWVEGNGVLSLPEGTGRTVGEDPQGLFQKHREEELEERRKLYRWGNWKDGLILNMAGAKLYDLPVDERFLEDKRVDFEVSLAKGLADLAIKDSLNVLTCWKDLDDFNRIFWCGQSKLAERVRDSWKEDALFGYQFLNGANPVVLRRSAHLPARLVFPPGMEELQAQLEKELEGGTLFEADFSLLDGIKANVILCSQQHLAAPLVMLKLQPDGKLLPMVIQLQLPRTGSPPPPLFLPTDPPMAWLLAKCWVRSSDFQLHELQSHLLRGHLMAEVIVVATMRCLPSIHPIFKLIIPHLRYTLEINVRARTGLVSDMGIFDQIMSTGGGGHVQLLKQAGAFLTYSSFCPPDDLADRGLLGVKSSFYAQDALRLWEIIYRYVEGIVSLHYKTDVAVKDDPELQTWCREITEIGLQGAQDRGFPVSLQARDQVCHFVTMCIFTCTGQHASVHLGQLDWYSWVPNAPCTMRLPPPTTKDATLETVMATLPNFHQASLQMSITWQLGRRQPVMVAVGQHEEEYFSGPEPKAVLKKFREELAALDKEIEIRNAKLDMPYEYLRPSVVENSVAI
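Purified human 15hLO-1 (40 nM final) in 25 mM Hepes pH 7.5, 0.01% Triton X-100 was preincubated with compound 15 min at room temperature, then reacted 6 min with 50 uM arachidonic acid; hydroperoxide detected by Fe-XO, 573/405 nm absorbance ratio.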
* = called active by the depositor; i = inactive; ? = inconclusive; . = not tested or not shown; ! = a repeat was not active; [ ] = dose if it differs, or a comment. The list is not random: actives were taken first. Their share in the collection is about 6%. Unless noted, calls follow the shape of the dose curve; as a rule, active = well fitted curve in the direction sought with a large enough effect; inconclusive = small, poorly fitted or top-dose-only effect, or another doubt; inactive = no such curve, though single readings can be large; an effect the other way counts as inactive or inconclusive. Unless noted, % is scaled to controls: 0 for no effect and ±100 for the full control effect; potency is read from the fitted curve at half-maximal effect.

SMILES | Tau filament bind | ERK AVP inh | Luciferase inh | DNA Pol III inh | Bst PK mod | ALOX15 inhib
CC(C)(C)NC(=O)C(c1ccncc1)N(C(=O)c1csnn1)C1CC1 (configuration not stated) | -11% | -10% | ? | -15% | 9.1* | -10%
CCCCCN=Cc1c(C)[nH]n(-c2nc3ccccc3s2)c1=O | 35%[11.4 µM] | -17% | 7.9µM* | -5%[11.4 µM] | . | 57%[11.4 µM]
COC(=O)C1=C(C)NC(C)=C(C(=O)OCCN(C)Cc2ccccc2)[C@H]1c1cccc([N+](=O)[O-])c1 | 10µM* | -7%[25.7 µM] | 1%[25.5 µM] | 4%[25.6 µM] | . | -1%[25.6 µM]
O=c1[nH][nH]c(=S)c(=O)[nH]1 | -6%[11.4 µM] | 8%[11.5 µM] | 0%[11.4 µM] | 0%[11.4 µM] | . | -23%[11.4 µM]
CCCc1nc2oc3cc(OC)ccc3c(=O)c2c(=O)n1Cc1ccco1 | 0% | ? | 0% | -7% | . | -11%
N#CC1=C(N)Oc2n[nH]c(-c3ccncc3)c2C1c1ccsc1 (configuration not stated) | -7% | 10µM* | 0% | -13% | >57 | ?
O=C(Cc1ccccc1F)Nc1nc(-c2cccs2)cs1 | 0% | ? | ? | -3% | . | -21%
COc1ccc(Cl)cc1N=Nc1ncc[nH]1 | 40µM* | ? | 0% | -14% | . | -15%[25.6 µM]
CC1CC1C(=O)OCC(=O)NCc1ccccc1Cl (configuration not stated) | -8% | 4% | -1% | -2% | >57 | -2%
COc1ccc(-c2cc(=O)c3c(O)c(OC)c(OC)c(OC)c3o2)cc1OC | . | ? | . | . | . | -6%
C=CCn1c(C)cc(C(=O)CSc2nc3ccccc3c(=O)[nH]2)c1C | -9% | 20µM* | -18% | -4% | i | -14%
COC(=O)c1cc(NCc2c(F)cccc2Cl)ccc1N1CCOCC1 | ? | ? | 2% | -8% | >57 | 16µM*
O=S1(=O)N=C(Nc2nc3c(s2)CCCC3)c2ccccc21 | 19% | -13% | 2.5µM* | -3% | 4.5* | 0%
CCCCSc1nnc(-c2ccccc2N)c(=O)[nH]1 | . | . | . | . | . | -4%
CC(C)C[C@@H](CC(=O)N[C@H](CC(=O)N[C@@H]1CCNC[C@H]1C(=O)N[C@H](CC(=O)N[C@@H](CCC(=O)O)CC(=O)O)Cc1ccccc1)C(C)C)NC(=O)[C@@H]1CCCC[C@H]1N | 1% | . | . | -1% | . | .
O=C(Nc1ccc2ccccc2c1)c1cnccn1 | 25µM* | -16% | 7.9µM* | 0% | . | -13%
COc1ccccc1CNc1cc(-c2ccccc2OC)ncn1 | 420% | 7.9µM* | 1%[2.29 µM] | -10% | . | -18%
O=C(Nc1nc(-c2ccc(Cl)s2)cs1)c1ccncc1 | 25µM* | ? | -2% | 0% | >57 | -1%
CO[C@H]1COC(=O)CCC[C@H](C)[C@@H](OC)COC(=O)C/C=C\[C@@H]1C | . | -2%[11.5 µM] | 3%[11.4 µM] | . | . | 9%[11.4 µM]
CC(C)CN1CC[C@@]2(CCCN(C(=O)c3cc(C(F)(F)F)cc(C(F)(F)F)c3)C2)C1 | -19% | 12% | 1%[11.4 µM] | -7% | . | -7%
Cc1nc2c(c(=O)n1Cc1ccccc1Cl)c1nc3ccccc3nc1n2Cc1ccco1 | 16µM* | 25µM* | -27% | -20% | >57 | ?
COc1ccc(Cl)cc1NS(=O)(=O)c1ccc(S(=O)(=O)N2CCCC2)cc1 | -18% | 25µM* | -2% | 1% | >57 | 5%
CCCCCCCCCC(=O)N[C@@H](CN1CCOCC1)[C@@H](O)c1ccccc1 | 0% | 33% | 1% | -5% | . | 11%
COc1ccccc1-c1nc(-c2ccncc2)no1 | 6% | 4% | 20µM* | 6% | i | -2%
Cc1ccc(CCNC(=O)C2CCN(S(=O)(=O)c3cccc4nonc34)CC2)cc1 | -10% | 5% | -1% | 0% | >57 | -7%
SMILES | Tau filament bind | ERK AVP inh | Luciferase inh | DNA Pol III inh | Bst PK mod | ALOX15 inhib
Cc1ccc(OCC(=O)Nc2cccc(C)n2)c(C)c1 | 6% | 24% | 16µM* | -1% | . | 0%
O=[N+]([O-])c1cc(Cl)cc2c1nc(NCCO)c1ccccc12 | 4µM* | -6%[11.5 µM] | 2%[11.4 µM] | 7%[11.4 µM] | . | -15%[11.4 µM]
COC(=O)C/C=C\[C@@H](C)[C@@H](/C=N\O[C@@H](C)c1cn([C@H]2COC[C@H]2O)nn1)NS(=O)(=O)c1ccc(C)cc1 | . | 13%[11.5 µM] | 0%[11.4 µM] | . | . | 7%[11.4 µM]
Nc1cc(C(=O)c2cccs2)ccc1Cl | 16µM* | -3% | -4% | -9% | . | -24%
COc1ccc(-c2cc(C(=O)N3CCCCC3)no2)cc1OC | 0% | 12% | -15% | -5% | i | -1%
CCCS(=O)(=O)NCCc1csc(-c2cccnc2)n1 | -18% | . | -1% | -10% | . | -8%
CC(C)(C(=O)O)c1ccc(C(O)CCCN2CCC(C(O)(c3ccccc3)c3ccccc3)CC2)cc1 (configuration not stated) | . | -13% | . | . | . | 20µM*!
CC1(C)CCC(NC(=O)[C@H](N)CCC(=O)O)CC1 | -7% | -6% | -1% | 2% | . | 4%
CCOC(=O)c1ccc2c(c1)C1C=CCC1C(C(=O)O)N2 (configuration not stated) | ? | -23% | -13% | 16µM* | . | ?
C/C(CCN1CCCc2nc(C)c(C)cc21)=N\O[C@@H](C)c1cn([C@H](CO)Cc2ccccc2)nn1 | . | 23%[11.5 µM] | -1%[11.4 µM] | . | . | 7%[11.4 µM]
CCCCc1c(C)nn(-c2nnc3c4ccccc4n(CC)c3n2)c1C | 2µM* | 20µM* | -6% | -4% | >57 | 39%
Cc1cc(C(=O)CSc2nnc(-c3cccnc3)n2-c2ccccc2F)c(C)n1C | 88% | -25% | -2% | 0% | >11 | 16µM*
O=c1n(Cc2cc3c(cc2Cl)OCO3)c(=O)n2n1CC[C@H]1/C(=N\OC[C@@H](O)COCc3ccco3)[C@H]3O[C@@H]3[C@@H](O)[C@@H]12 | . | 13%[11.5 µM] | 0%[11.4 µM] | . | . | 9%[11.4 µM]
O=C(c1cccc(F)c1)N1CCC2(CCCN(Cc3nccs3)C2)CC1 | 13% | 2% | 1%[11.4 µM] | -4% | . | 7%
Cc1cc(C(=O)CN2C(=O)C3CC=CCC3C2=O)c(C)n1-c1ccccc1 (configuration not stated) | 4% | -26% | 4µM* | -3% | 6* | -2%
COc1cc2c(C#N)c(N3CCCCC3)nc(N)c2c(N)n1 | 15% | ? | 20µM* | -3% | i | -1%
Cn1nnc2cc(C(=O)Nc3cccnc3)ccc21 | -2% | 30% | 1% | 10% | >57 | 0%
C=CCSC1=N/C(=C\C=C\c2ccco2)C(=O)S1 | 10µM* | ? | -3% | ? | . | 20µM*
CC1(C)CCC[C@@]2(C)[C@@H]1CC[C@]1(C)OC(=O)C[C@@H]21 | -15% | . | 0%[11.4 µM] | -2% | . | .
O=C(O)c1cc2c(ccc3ccccc32)o1 | . | . | . | . | . | -2%
CCOC(=O)N1CCC(n2c(SCC(=O)NCCC3=CCCCC3)nc3ccccc3c2=O)CC1 | -8% | 2% | 2% | 4% | >57 | 16µM*
COc1ccc(OCC(=O)N2CC3(C)CC2CC(C)(C)C3)cc1 (configuration not stated) | -1% | 8% | -8% | -3% | . | -11%
O=C(NC1CCN(Cc2ccccc2)C1)c1ccc(Cc2nc3ccccc3[nH]2)cc1 (configuration not stated) | . | . | . | . | . | -7%
